Assay outcomes (PubChem)
KB-3-1 tox: kills parental KB-3-1 adenocarcinoma cells; KB-3-1 viability, CellTiter-Glo ATP luminescence, 72 h; Potency, µM (series often up to 46.1 µM), most hits filed as cytotoxic; 400,000 tested, 1.4% active; AID 1347075; also: % is scaled to controls: 0 for no effect and ±100 for the full control effect; nearly all actives have a fitted effect of over 60% in size
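Parental KB-3-1 adenocarcinoma cells in phenol-red-free DMEM with 10% FBS were pin-treated with compounds at several concentrations, incubated 72 h at 37 °C, and viability read by CellTiter-Glo luminescence; concentration-effect curves were fitted after normalization.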
SW480 rerep: induces DNA re-replication in SW480 colon adenocarcinoma cells | SW480 DNA re-replication, Hoechst DNA content imaging, 48 h | Potency, µM (doses to about 46.1 µM), inactives show at the highest dose re-replication activation, hits mostly activators | 340,000 tested, 1.8% active | AID 624297; also: % of control where 0% means no effect; nearly all actives have a fitted effect of over 55% in size
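Readout is total intensity of Hoechst-stained nuclei, excited at 405 nm and collected at 500-530 nm. Compound treatment lasted 48 hr at 37 C in 5% CO2 before staining.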
PINK1 modulator: PINK1 expression modulation. PINK1 immunofluorescence, high-content cytometry, 24 h. Potency, µM (titrated, usually from 76.6 µM), for the others: at the highest dose activation (PINK1 increase), most hits filed as activators. 410,000 tested, 0.2% active. AID 624263; active = well fitted activation curve with a large enough effect; inconclusive = small, poorly fitted or top-dose-only effect; cell line not stated here; also: % of control where 0% means no effect; nearly all actives have a fitted effect of over 65% in size
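Fluorescence from anti-PINK1 antibody, together with nuclear and cell stains, was scanned on a laser-scanning cytometer. Before staining, stable-line cells were incubated 24 hours with compounds at 5 concentrations; primary antibody 12 h at 10 degrees C.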
12-LOX inh: inhibitors of human 12S-lipoxygenase ALOX12. purified 12hLO, xylenol orange hydroperoxide absorbance. P18054. 580,000 tested, 1.1% active. Potency, µM (highest dose often 108 µM), without a hit: at the top dose activity change, negative = inhibition, actives largely listed as inhibitors; also: % is scaled to controls: 0 for no effect and ±100 for the full control effect
Target sequence (P18054 whole entry, looked up): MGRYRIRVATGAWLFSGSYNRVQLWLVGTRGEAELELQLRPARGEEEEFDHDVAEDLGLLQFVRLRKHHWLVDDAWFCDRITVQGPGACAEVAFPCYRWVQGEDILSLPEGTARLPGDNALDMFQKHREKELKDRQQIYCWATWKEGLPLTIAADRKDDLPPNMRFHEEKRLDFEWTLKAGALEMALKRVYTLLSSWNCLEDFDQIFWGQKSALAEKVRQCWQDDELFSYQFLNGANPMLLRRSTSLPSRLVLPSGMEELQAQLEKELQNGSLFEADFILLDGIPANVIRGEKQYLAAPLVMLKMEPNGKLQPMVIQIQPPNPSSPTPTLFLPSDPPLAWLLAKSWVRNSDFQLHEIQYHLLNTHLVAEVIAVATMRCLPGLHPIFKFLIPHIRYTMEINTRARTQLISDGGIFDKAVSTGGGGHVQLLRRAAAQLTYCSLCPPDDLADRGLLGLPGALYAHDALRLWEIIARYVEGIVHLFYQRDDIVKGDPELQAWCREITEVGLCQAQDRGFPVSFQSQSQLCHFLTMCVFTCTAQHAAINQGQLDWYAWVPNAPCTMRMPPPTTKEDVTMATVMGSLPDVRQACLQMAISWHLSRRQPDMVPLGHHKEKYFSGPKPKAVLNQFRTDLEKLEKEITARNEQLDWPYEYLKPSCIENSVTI
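Purified human 12hLO (150 nM final) in 25 mM Hepes, 0.01% Triton X-100, pH 7.0 was preincubated 15 min at room temperature with compound. Then 40 uM arachidonic acid was added, 30 min. Hydroperoxide was read by Fe-XO absorbance ratio 573/405 nm.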
MCF10A rereplic: induces DNA re-replication in MCF 10a normal breast cells; AID 624296; 350,000 tested, 2.9% active; MCF 10A DNA re-replication, Hoechst nuclear intensity, 48 h; Potency, µM (top dose mostly 46.1 µM), inactives show at the highest dose activity, positive = re-replication, usual class: activators; also: % of control where 0% means no effect; nearly all actives have a fitted effect of over 50% in size
KB-V1 cytotox: KB-V1 MDR subline cytotoxicity | KB-V1 MDR cells viability, CellTiter-Glo, 72 h | Potency, µM (titrated, usually from 46.1 µM), most hits filed as cytotoxic | 400,000 tested, 3.4% active | AID 1347076; also: % is scaled to controls: 0 for no effect and ±100 for the full control effect; nearly all actives have a fitted effect of over 60% in size
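KB-V1 cells (P-gp-expressing MDR subline of KB-3-1) in phenol-red-free DMEM with 10% FBS were exposed to library compounds over a concentration series for 72 h at 37 degrees C. Viability read by CellTiter-Glo luminescence; concentration-effect curves fitted after normalization.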
Active calls of the source: *; i = inactive; ? = inconclusive; / = no result shown; [ ] = dose if it differs, or a comment. Shown are actives, neighbours in structure and some others; about 5.8% of the full set was active somewhere. Unless noted, calls follow the shape of the dose curve; as a rule, active = well fitted curve in the direction sought with a large enough effect; inconclusive = small, poorly fitted or top-dose-only effect, or another doubt; inactive = no such curve, though single readings can be large; an effect the other way counts as inactive or inconclusive. Potency is read from the fitted curve at half-maximal effect.

SMILES	KB-3-1 tox	SW480 rerep	PINK1 modulator	12-LOX inh	MCF10A rereplic	KB-V1 cytotox
O=C(O)CCCC(=O)N1CC(=O)Nc2ccccc21	i	-8%	-1%	?	-5%	i
Cc1nc(Sc2cccc(C(F)(F)F)c2)c2c(-c3cccs3)csc2n1	/	/	/	9%	/	/
C/C(=N\NC(=O)CCCNc1ccc(C)cc1)c1ccccn1	i	?	-2%	13%	?	6.5µM*
Cc1occc1C(=O)N1CCN(C(c2ccccc2)c2ccccc2)CC1	?	5%	/	-10%	?	i
CC(C)OCCCN(C)C1CCN(S(=O)(=O)c2ccc(-c3cc(C(F)(F)F)no3)s2)CC1	16µM*	15µM*	0%	-5%	15%	9.2µM*
CC[C@@H]1C(c2ccccc2)=NN(c2ccc(Br)cc2)[C@H]1C(=O)N1CCOC1=O	i	12%	0%	?	9.2µM*	i
CCCN(CC(=O)Nc1cc(Cl)ccc1Cl)C(=O)/C=C/c1cc(OC)ccc1OC	i	?	3%	11%	21µM*	i
Cc1cccc(C)c1OCC(=O)Nc1ccc2oc(C(F)(F)F)nc2c1	/	/	/	6%	/	/
CC1CCN(S(=O)(=O)c2ccc3nc(Nc4cccc(F)c4)ccc3c2)CC1	?	/	16µM*	?	/	?
C=CCn1c(SCc2c(C)noc2C)nc2sc(C)c(C)c2c1=O	i	?	23%[38.3 µM]	-11%	23µM*	i
Cc1ccc(Oc2nc(CN3CCOCC3)nc3sc4c(c23)CCC(C)C4)cc1C (stereo unspecified)	?	5%	5%	-13%	?	15µM*
OC(c1ccccc1)(c1ccccc1)C1CCN(C(=S)NCCc2ccccc2)CC1	i	1%	1%	40µM*	?	i
O=C(Nc1ccc(OC(F)F)cc1)c1n[nH]c(=O)c2ccccc12	/	/	/	64%	/	/
O=C(CNc1cccc(OC(F)(F)F)c1)N1CCNC1=O	/	/	/	32%	/	/
O=S(=O)(Nc1nc2ccccc2nc1N1CCN(c2ccccc2F)CC1)c1ccc(Cl)cc1	11µM*	-2%	/	?	10µM*	?
Cc1ccc(S(=O)(=O)CC(N)=O)cc1	i	5%	0%[38.3 µM]	7%[57.4 µM]	?	i
Cc1cc(=O)oc2cc(OCC(=O)NCC3(N(C)C)CCCCCC3)ccc12	/	/	/	6%	/	/
CC(=O)Nc1ccc(NC(=O)CCn2c(=S)oc3ccccc32)cc1	?	1%	9%	?	23%	?
Cc1nn(C)c(C)c1CC(=O)Nc1nc(C(C)C)cs1	/	/	/	43%	/	/
COc1ccc(CCNC(=O)C(=O)NCc2ccccc2)cc1OC	21µM*	18µM*	6%	273%	?	?
CN=C(N)NC(=O)Nc1c(C)cccc1C	i	16µM*	0%	0%	0%	i
CCCSc1ccccc1C(=O)NC(C)(C)C	/	/	/	1%	/	/
CCc1cc(C(=O)NC(C)CCc2ccccc2)sc1C (stereo unspecified)	/	/	/	-24%	/	/
N#Cc1c(NC(=O)c2ccccc2Cl)n(Cc2ccccc2)c2nc3ccccc3nc12	?	11µM*	?	?	?	?
O=C(Nc1ccc(Cl)c(Cl)c1)N1CCCCCC1	i	?	6%	-12%	7%	i
Cc1ccccc1OCc1nc2ccccc2c(=O)n1/N=C/c1cn[nH]c1-c1ccccc1	?	?	-4%	6%	?	13µM*
